Data on 23 compounds can be found in PubChem BioAssay AID488913 (National Center for Advancing Translational Sciences (NCATS), 2010).

SMILES strings stand for the structures. Results filed as inconclusive are left out. Activity calls are given as the source filed them. Calls come from the whole dose curve; as a rule, active = well fitted inhibition curve with a large enough effect; inconclusive = small, poorly fitted or top-dose-only effect, or effect the other way; inactive = no such curve, though single readings can be large or run the other way.

The nature of the assay: Confirmation Concentration-Response Assay for lipid storage modulators: for probe SAR. As to conditions: Drosophila S3 cells, BODIPY lipid droplet fluorescence, 18-24 h; series mostly up to 46.1 µM. In outline:
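Laser-scanning cytometry read BODIPY 493/503 lipid-droplet intensity and its ratio to CellTracker Red cell signal. Beforehand, 5,000 cells/well were exposed 18–24 h at 24 °C to test compound with oleic acid (1 µL, 400 µM). 20 µM Triacsin C defined full inhibition.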
Regarding `Cc1ccc(C)c(-c2csc(NC(=O)CSc3nnc(Nc4ccc(OC(F)(F)F)cc4)s3)n2)c1`, the Potency result was “inactive”. For `CCOC(=O)C1CCN(C(=O)C2(NC(=O)Nc3ccccc3Cl)CCC2)CC1` the value was 2810 nM (active). With `Cc1ccc(-n2ncc3c2CCCC3NC(=O)c2c(F)cccc2F)cc1C` (stereo not drawn), the Potency is 158 nM (active). For the compound `Cc1cccc(Nc2nnc(SCC(=O)Nc3nc(-c4ccc(F)cc4)cs3)s2)c1`, the Potency is 628 nM (active).

As for `O=C(NC1CCCc2c1cnn2-c1ccc(F)cc1F)c1ccccc1` (stereo not drawn), the Potency was 56 nM (active). For `O=C(NC1CCCc2c1cnn2-c1ccc(F)cc1F)c1c(F)cccc1Cl` (stereo not drawn) the value was 3530 nM (active). Next, `CCOC(=O)C1CCN(C(=O)C2(NC(=O)Nc3ccccc3Cl)CCCCC2)CC1`: 1440 nM (active); `CCOc1ccc(CCNC(=O)c2cc3sccc3n2Cc2ccc(OC(F)F)cc2)cc1OCC`: 6.3 nM (active). For `O=C(NCCc1ccc(O)c(O)c1)c1cc2sccc2n1Cc1ccccc1` the value was “inactive”; for `CCOc1ccc(CCNC(=O)c2cccs2)cc1OCC`, “inactive”; for `CCn1c(C(=O)NCCc2ccc(OC)c(OC)c2)cc2sccc21`, 3970 nM (active). For the compound `COc1ccc(NC(=S)N2CCN(c3cccc(Cl)c3)CC2)c(OC)c1`, the Potency entry was “inactive”.

`CC(C)(C)OC(=O)N1CCCCC1C(=O)NC1CCCc2c1cnn2-c1ccc(F)cc1F` (stereo not drawn): the Potency entry is “inactive”. For `Cn1c(=O)n(-c2ccc(C(C)(C)C#N)cc2)c2c3cc(-c4cnc5ccccc5c4)ccc3ncc21` the value was 1120 nM (active); for `Cc1ccc(-c2cnc(SCC(=O)Nc3nccs3)n2Cc2ccco2)cc1`, “inactive”; for `COc1ccc(-c2csc(NC(=O)CSc3nnc(Nc4ccccc4)s3)n2)cc1`, 628 nM (active). For `CCOc1ccc(CCNC(=O)c2cc3ccccc3n2C)cc1OCC` the value was 7910 nM (active).

As for `CC1=C(C(=O)NC2CCCc3c2cnn3-c2ccc(F)cc2F)OCCO1` (stereo not drawn), the Potency is 15.8 nM (active).

Turning to `CCOc1ccc(CCNC(=O)c2cc3sccc3n2CC=C(C)C)cc1OCC`, the Potency is 79.1 nM (active). Next, `O=C(Cc1ccccc1)NC1CCCc2c1cnn2-c1ccc(F)cc1F` (stereo not drawn): “inactive”; `CCOC(=O)C1CCN(C(=O)C2(NC(=O)NCc3ccccc3)CCCCC2)CC1`: 4450 nM (active); `O=C(O)CCc1ccc(NCc2cccc(Oc3ccccc3)c2)cc1`: “inactive”. For `CCOc1ccc(CCNC(=O)c2cc3sccc3n2Cc2cccnc2)cc1OCC` the value was 353 nM (active).
